Assay results: PMC12136788
Substitutions are numbered along the chain they refer to. In all, about 24,000 sequences were measured (“enrichment r”: median about 0.99, highest 2% from about 3.7 on). What follows is part of a selection rich in the highest values, with near analogues and random picks from the rest.

B1: 103221519_103221723_537_3pUTR_ENSMUSG00000041781_ENSMUST00000047357|mouse|control|control (ssRNA)
RNA: GGGAGUUCUACAGUCCGACGAUCCAAUCUGAGAGAACUUCAGCUGCUGUAUUUUGUCAAAGGCUGCAUCCACAUCAUCCAAUGUAAAGAGGGUAAAAUCUUCUGUAUUGUGUCGAGACUGAUAGAGGUCGUACAUGAACAUCUCAACAGAGGAUUGAGCAUCA
B2: chr4:25749455:25749456:-_ENSG00000091490_ENST00000264868|hu_hu|hu_hu_hu_mus_False|8_108 (ssRNA)
RNA: GGGAGUUCUACAGUCCGACGAUCGCAAGCACUAGGAUAGAAAAAUCCACAGGGGGAAAAAAUGUAAACCAAUGUACAAUGUUAUCGCCUUCCCUGUGUGUGGAGUGUUUGUCUCAAGGCUCCUUCUUGCCUUAUAAUUUGGGACAACAGAGGAUUGAGCAUCA
B3: chr11:46405157:46405158:+_ENSG00000110492_ENST00000395566|hu_hu|hu_hu_hu_mus_False|78_78 (ssRNA)
RNA: GGGAGUUCUACAGUCCGACGAUCCCCUCCCCACUUUGGGCACUUGGUGUGGGCGUGAAGGCAGGGCCGUGAUUGACAGAGCUGACAGGAAGACAAAAGGCACUGGUGGGUUAUAUCUUGGGCCUGUGGGAGAGGAGGGCUCCGCAACAGAGGAUUGAGCAUCA
B4: 52873384_52873592_4094_CDS_ENSMUSG00000035247_ENSMUST00000042052|mouse|control|control (ssRNA)
RNA: GGGAGUUCUACAGUCCGACGAUCCACCAGGCGCCUCUGCCUUCUAAGAUUAGCUUCUGCUUCUUUAGCUGCUUUCCCUAGUUGGUCUUCGCACACGCCAUUCACAGUGCCAUAGAGUUCAAAGCCGGAGAGCGAGAGGUAGUGCAACAGAGGAUUGAGCAUCA
B5: chr7:149838072:149838073:-_ENSMUSG00000048583_ENSMUST00000000033|mus_hu|motif|central (ssRNA)
RNA: GGGAGUUCUACAGUCCGACGAUCUCACUGCCCCCCUGUUACAUGGGGGGGGGGUUUAAUUUGGUUUCUGAGCGCAUAAAGCGGAGGAGGGGUAAAAAAAAAACAAAAAAAAAAAAAAAAGGAAAAAUGCCCCAAGAAACAAAGCAACAGAGGAUUGAGCAUCA
B6: 19964410_19964530_1467_3pUTR_ENSMUSG00000020152_ENSMUST00000000137|mouse|control|control (ssRNA)
RNA: GGGAGUUCUACAGUCCGACGAUCUCUAAAUGCCUACAAAGAAAGAAACAGAGCAGCAGCAACCCCUUGCCCUGGUAAUGUCUGCAAAGAUUUGGUAGCCUUAAACAACCAGAUUUACCCAUAUUAACAAGAAUUUAGCAAUGCCAACAGAGGAUUGAGCAUCA
B7: chr13:112505112:112505113:+_ENSMUSG00000032727_ENSMUST00000109272|mus_mus|FALSE|FALSE (ssRNA)
RNA: GGGAGUUCUACAGUCCGACGAUCCAUAAAGGAUUCGGGGACAGCAAUGCCCAUCUUCAAUCUCUUUGCUGGUCUUUCGGAUUCUUCGCUGCACAUGGGGUUUAACUCUGAGUGAUAAAAUCCAGUCUCAAAUAAAUUAAAACACAACAGAGGAUUGAGCAUCA
B8: chr1:183098298:183098299:+_ENSMUSG00000062169_ENSMUST00000134115|mus_hu|FALSE|FALSE (ssRNA)
RNA: GGGAGUUCUACAGUCCGACGAUCUAUAAACAUGGCACCUUUCUGAUUUGCUUAGCCUCAGCAAGCCUGAUGUACUGUAAACUGACAGCCCAAAGGCUCUCUCAACUGCAUGAGUCACUGUUUUGGUUACUAAGAAUAUCUGAACAACAGAGGAUUGAGCAUCA
B9: chr7:149838072:149838073:-_ENSMUSG00000048583_ENSMUST00000000033|mus_hu|FALSE|FALSE (ssRNA)
RNA: B5 RNA with G82U, G83A
B10: chr8:4269914:4269915:-_ENSMUSG00000002949_ENSMUST00000149827|mus_mus|motif|central (ssRNA)
RNA: GGGAGUUCUACAGUCCGACGAUCCUUCUUGGCCUCAUCUCGGAACUUUUUUAUACUUUCUUUCAUCUCUUUGUUUUUGGCGGAUUCUUGUUUGAUGUUAUCUAGCAAGCCUGACAAAAACCCUUUUCUGCUCCCAGAAGAAUACAACAGAGGAUUGAGCAUCA
B11: 19721883_19722003_1295_CDS_ENSMUSG00000050428_ENSMUST00000053109|mouse|control|control (ssRNA)
RNA: GGGAGUUCUACAGUCCGACGAUCAGGGCUCACUGUCAGGCACACAGUCUCUUCCUUCACGUUCUUGGUGCCAUCUUUGCCAAAGAAGAUGCACGCAUCCACUACACCUGUUACCACCACAUCUACAUGGAAUCCUGAUGCACCCAACAGAGGAUUGAGCAUCA
B12: chr18:56819859:56819860:+_ENSG00000166562_ENST00000588875|hu_mus|hu_hu_hu_mus_True|18_38 (ssRNA)
RNA: GGGAGUUCUACAGUCCGACGAUCAACCUUGAUUACUCUGUGAACUAUCGGAAUGUCUCUUCCUUCAACCUUAAAAACAACUAUUUCACCAGCUCUGAUUGGGUCUUCCCGGAAAUUUGUGAGGAACAGCAGAUCUCCUCUGUGCAACAGAGGAUUGAGCAUCA
B13: chr6:128323885:128323886:+_ENSMUSG00000001517_ENSMUST00000073316|mus_mus|motif|central (ssRNA)
RNA: GGGAGUUCUACAGUCCGACGAUCAGGGUCCUCCUCCAGGCCAGGGAAACUGAUGUCUAGAAGGAUCUUGCUGAGGCGGUCAUUCAUUGUGUCCAGGACAAGGCCUUCUGUGAGAGAACGGUUGGCUGAAAGGCUGGGAAUCUGCAACAGAGGAUUGAGCAUCA
B14: chr12:48459454:48459455:-_ENSG00000079387_ENST00000551330|hu_mus|motif|central (ssRNA)
RNA: GGGAGUUCUACAGUCCGACGAUCUGCUUUCUGCUCUUCAAUCCGGCGCAAUCUUUCCCGAGCUCGAGAGUCAUAAACGCGGGUUAAUUCUUUGAUCCAUAGCUCUGCCUGGAAGAACGUAGGGCUGGAAGCUGGAGUCUGAGACAACAGAGGAUUGAGCAUCA

Target: T1, UNK ZnF1-3 (human, UniProt Q9C0B0 31-174)
T1 sequence: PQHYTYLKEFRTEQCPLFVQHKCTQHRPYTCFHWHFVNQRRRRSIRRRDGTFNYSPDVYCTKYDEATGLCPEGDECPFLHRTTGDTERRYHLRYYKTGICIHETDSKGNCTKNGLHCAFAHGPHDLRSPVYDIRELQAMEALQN
Assay: nsRBNS (natural sequence RNA bind-n-seq); RBNS binding buffer (assumed for nsRBNS): 25 mM Tris pH 7.5, 150 mM KCl, 3 mM MgCl2, 0.01% Triton X-100, 500 ug/ml BSA, 20 U/ml SUPERase-In, 4 C; UNK is unkempt and MSI1 is Musashi-1; names of the RNAs are library labels; protein concentration not given here; high values mean tight binding

Binder | binding signal
B1 | 1.57 enrichment R
B2 | 0.93 enrichment R
B3 | 2.23 enrichment R
B4 | 1.03 enrichment R
B5 | 22.9 enrichment R
B6 | 1.74 enrichment R
B7 | 1.01 enrichment R
B8 | 0.858 enrichment R
B9 | 12.2 enrichment R
B10 | 0.472 enrichment R
B11 | 1.01 enrichment R
B12 | 0.803 enrichment R
B13 | 1.01 enrichment R
B14 | 1.03 enrichment R
